Experimental data: PubChem BioAssay (NCI)
The panel holds about 83,000 compounds, 20% with a hit somewhere; the sample as a whole holds those more often.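 Method: cells in 96-well plates; compound added at one concentration; 48 h incubation; percent growth measured; values under 10 scored active.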 Active and inactive are the calls of the source.

How the values were obtained:
Assay in all cases: NCI-60 one-dose screen, 48 h (100 = growth as untreated, 0 = no growth, -100 = all killed)
Details in all cases: 10 µM unless noted
SK-MEL-2 melanoma = tested on: SK-MEL-2 melanoma
EKVX NSCLC = tested on: EKVX NSCLC
SN12C renal = tested on: SN12C renal
UO-31 renal = tested on: UO-31 renal
TK-10 renal = tested on: TK-10 renal
ACHN renal = tested on: ACHN renal
CAKI-1 renal = tested on: CAKI-1 renal
A498 renal = tested on: A498 renal
CCRF-CEM leukemia = tested on: CCRF-CEM leukemia
MOLT-4 leukemia = tested on: MOLT-4 leukemia

Measured: growth

C=C1c2nc3ccccc3n2C=C(c2cccc(Cl)c2)N1Cc1ccc(OC)cc1
inactive: SK-MEL-2 melanoma 28.2% | SN12C renal 37% | TK-10 renal 30.8% | ACHN renal 49.2% | A498 renal 91.7% | CCRF-CEM leukemia 47.2%
active: EKVX NSCLC 8.8% | UO-31 renal 9.79% | CAKI-1 renal 3.02% | MOLT-4 leukemia 8.13%

Cn1ccnc1C(=O)/C=C/c1ccccc1
inactive: SK-MEL-2 melanoma 46.9% | SN12C renal 41.6% | TK-10 renal 15.3% | ACHN renal 33% | CAKI-1 renal 11.7% | MOLT-4 leukemia 70%
active: EKVX NSCLC -9.85% | UO-31 renal -33.7% | A498 renal -15.9% | CCRF-CEM leukemia 9.1%

Cc1cc(NS(=O)(=O)c2ccc(-c3cnc(C4CC4)o3)cc2)ccc1Cl
active: A498 renal -17.8%
inactive: SK-MEL-2 melanoma 45.3% | EKVX NSCLC 28.5% | SN12C renal 48.4% | UO-31 renal 46.5% | TK-10 renal 54.3% | ACHN renal 40.4% | CAKI-1 renal 34.7% | CCRF-CEM leukemia 14.4% | MOLT-4 leukemia 17.8%

Cc1nc(/N=C(\N)NC(=O)Nc2cccc([N+](=O)[O-])c2)sc1C
inactive: SK-MEL-2 melanoma 88.1% | EKVX NSCLC 77.3% | SN12C renal 86.9% | UO-31 renal 83% | TK-10 renal 110% | ACHN renal 92% | CAKI-1 renal 58.3% | A498 renal 57.2% | CCRF-CEM leukemia 69.1% | MOLT-4 leukemia 51.5%

CN(Cc1cc(Cl)cc(Cl)c1O)Cc1cc(Cl)cc(Cl)c1O
inactive: SK-MEL-2 melanoma 93.5% | EKVX NSCLC 83.6% | SN12C renal 71.1% | UO-31 renal 46.2% | TK-10 renal 61.4% | ACHN renal 52.8% | CAKI-1 renal 42.9% | A498 renal 89.6% | CCRF-CEM leukemia 48.7% | MOLT-4 leukemia 47.7%

O=C1NC(=S)NC(=O)C1CC(=O)n1c(-c2ccccc2)nc2ccccc21
inactive: SK-MEL-2 melanoma 110% | EKVX NSCLC 82.4% | SN12C renal 95.8% | UO-31 renal 73.5% | TK-10 renal 143% | ACHN renal 86.6% | CAKI-1 renal 77.2% | A498 renal 89% | CCRF-CEM leukemia 110% | MOLT-4 leukemia 99.9%

COc1ccc(-n2nc(C)c3c(Oc4ccc(NC(=O)Nc5c(Cl)cccc5Cl)cc4)ncnc32)cc1
inactive: SK-MEL-2 melanoma 106% | EKVX NSCLC 95.8% | SN12C renal 101% | UO-31 renal 86.5% | TK-10 renal 110% | ACHN renal 106% | CAKI-1 renal 95.3% | A498 renal 99.1% | CCRF-CEM leukemia 95.5% | MOLT-4 leukemia 106%

C=C1C(=O)O[C@H]2[C@H]1CC/C(COC(=O)c1cc3cc(OC)ccc3[nH]1)=C\CC[C@@]1(C)O[C@@H]21
active: SK-MEL-2 melanoma -76.2% | EKVX NSCLC -86.2% | SN12C renal -80.8% | UO-31 renal -95.6% | TK-10 renal -97% | ACHN renal -93.9% | CAKI-1 renal -95.1% | A498 renal -95.3% | CCRF-CEM leukemia -21% | MOLT-4 leukemia -14.6%

CC(O)CN1CC(O)=C(c2nc3ccccc3s2)C1=N (stereo not given)
inactive: SK-MEL-2 melanoma 95.1% | EKVX NSCLC 108% | SN12C renal 103% | UO-31 renal 90.3% | TK-10 renal 131% | ACHN renal 228% | CAKI-1 renal 101% | A498 renal 116% | CCRF-CEM leukemia 97.4% | MOLT-4 leukemia 103%

CC(C)n1c(/C=C/[C@@H](O)C[C@@H](O)CC(=O)O)c(-c2ccc(F)cc2)c2ccccc21
inactive: SK-MEL-2 melanoma 15% | EKVX NSCLC 52.7% | SN12C renal 36.4% | UO-31 renal 44.7% | TK-10 renal 88.7% | ACHN renal 10.3% | CCRF-CEM leukemia 59.8% | MOLT-4 leukemia 60.8%
active: CAKI-1 renal -42.9% | A498 renal -21.3%

Cc1ccccc1COc1ccc(-c2onc(C)c2-c2ccc(Cl)cc2)cc1
inactive: SK-MEL-2 melanoma 37.1% | EKVX NSCLC 75.1% | SN12C renal 68.3% | UO-31 renal 72.4% | TK-10 renal 84.3% | ACHN renal 67% | CAKI-1 renal 48.7% | A498 renal 38.6% | CCRF-CEM leukemia 38.2% | MOLT-4 leukemia 32.8%

COc1ccc(-c2nc3ccc(-c4nc5ccc(N6CCN(c7ccncc7)CC6)cc5[nH]4)cc3[nH]2)cc1OC
inactive: EKVX NSCLC 69.2% | SN12C renal 45.2% | UO-31 renal 97.5% | TK-10 renal 101% | ACHN renal 91.9% | CAKI-1 renal 57.5% | A498 renal 61.4% | CCRF-CEM leukemia 21.1% | MOLT-4 leukemia 18.1%
active: SK-MEL-2 melanoma -17%

Fc1ccc2[nH]cc(SSc3c[nH]c4ccc(F)cc34)c2c1
inactive: SK-MEL-2 melanoma 62.8% | EKVX NSCLC 14.2% | SN12C renal 65.1% | UO-31 renal 21.5% | TK-10 renal 84.6% | ACHN renal 55.1% | CAKI-1 renal 32.6% | A498 renal 35% | CCRF-CEM leukemia 15.9% | MOLT-4 leukemia 14%
